Assay outcomes as filed in PubChem BioAssay.
Compounds with a hit are over-represented: about 27% of the library has one in this group of screens.
sEH act: activators of human soluble epoxide hydrolase; activation, % at 2 µM; P34913; purified human sEH enzymatic activity, activator screen; 0.04% of 91,000 active; in the data active means activation above about 37%
Target sequence (P34913 whole entry, looked up): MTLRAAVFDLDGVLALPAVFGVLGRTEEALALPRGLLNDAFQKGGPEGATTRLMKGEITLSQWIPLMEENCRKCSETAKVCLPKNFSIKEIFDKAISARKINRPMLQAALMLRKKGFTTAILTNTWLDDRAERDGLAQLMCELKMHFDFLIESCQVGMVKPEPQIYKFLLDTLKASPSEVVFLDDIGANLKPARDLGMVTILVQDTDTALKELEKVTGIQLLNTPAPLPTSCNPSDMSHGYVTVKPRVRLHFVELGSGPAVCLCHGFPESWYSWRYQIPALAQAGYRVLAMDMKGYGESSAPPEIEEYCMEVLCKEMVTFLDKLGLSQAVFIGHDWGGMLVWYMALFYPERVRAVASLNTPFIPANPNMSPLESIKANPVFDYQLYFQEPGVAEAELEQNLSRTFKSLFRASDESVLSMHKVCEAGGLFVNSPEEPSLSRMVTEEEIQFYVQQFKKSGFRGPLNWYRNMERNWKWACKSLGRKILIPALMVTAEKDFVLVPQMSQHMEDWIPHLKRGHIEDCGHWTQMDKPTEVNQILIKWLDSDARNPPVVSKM
CYP2C19 inhib: inhibitors of human CYP2C19; P33261; 21% of 96,000 active; AID 778; CYP2C19 Supersomes, luciferin-H EGE luminescence, 30 min; inhibition, % at 5 µM;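 active means CYP2C19 inhibition above a set limit at 5 µM in the primary screen, cut at about 50% in these data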
CYP2C9 inhib: blocks human cytochrome P450 2C9; CYP2C9 Supersomes, luciferin-H conversion, luminescence; inhibition, % at 5 µM; 20% of 96,000 active;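 active means blocking of liver enzyme CYP2C9 beyond about 50% at 5 µM, limit read from the data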
sEH inh: blocks human soluble epoxide hydrolase activity. recombinant human sEH enzymatic activity assay. inhibition, % at 2 µM. 0.34% of 91,000 active. AID 707; in the data active means inhibition above about 80%
CYP2C9 act: CYP2C9 (human) activation; recombinant CYP2C9, luciferin-H conversion, luminescence; stronger effect = higher value; factor 1 = untreated enzyme, 0 = blocked; P11712; 1.4% of 96,000 active; AID 1024; activation factor at 5 µM;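 active means activation factor of 2 or more for CYP2C9 at a 5 µM dose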
CYP2C19 activ: increases human CYP2C19 enzyme activity. recombinant CYP2C19, luciferin-H EGE luminescence; stronger effect = higher value; 0 = fully inhibited enzyme, 1 = untreated enzyme. activation factor at 5 µM. 96,000 tested, under 10 active. AID 1025;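 active means activation factor of at least 2 at 5 µM in the primary screen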
A number is an active result; i = inactive; nt = not tested or not shown.

SMILES | sEH act | CYP2C19 inhib | CYP2C9 inhib | sEH inh | CYP2C9 act | CYP2C19 activ
Cc1cccc(OCCC(=O)NCC(c2ccco2)N2CCCCC2)c1 (stereo unspecified) | i | i | i | i | i | i
Cc1ccccc1N(CC(=O)NCc1ccncc1)S(C)(=O)=O | i | 97 | 86 | i | i | i
CCCC1(C(=O)OC)NC(c2ccco2)C2C(=O)N(c3ccc(C)cc3)C(=O)C21 (stereo unspecified) | i | i | i | i | i | i
COc1cc2nc(=S)n3[nH]c(CCn4nc(C)cc4C)nc3c2cc1OC | nt | i | i | nt | i | i
O=S(=O)(NC1CC1)c1cccc(S(=O)(=O)N2CCCC2)c1 | i | 82 | i | i | i | i
Cc1ccc(NC(=O)CSc2nnc(Cc3cccn3C)n2-c2ccc(F)cc2)c(C)c1 | i | i | 68 | i | i | i
COc1ccccc1-c1nn2c(C(F)(F)F)nnc2s1 | i | i | i | i | i | i
COC(=O)c1ccc(CSc2ncnc3c2nnn3-c2ccc(F)cc2)o1 | i | i | i | i | i | i
COc1cccc(-c2noc(C3CCCN(S(=O)(=O)c4cccc(Cl)c4C)C3)n2)c1 (stereo unspecified) | nt | i | 51 | nt | i | i
O=C(CSc1nnc(-c2ccc(Cl)cc2)n1Cc1ccco1)NCc1ccc2c(c1)OCO2 | i | i | 56 | i | i | i
Cn1c(SCc2ccccc2)nnc1-c1c[nH]c2ccccc12 | i | i | i | i | i | i
O=C(CSc1nnnn1C1CCCCC1)NCc1ccccc1 | i | 62 | 62 | i | i | i
CCCNc1nc(-c2ccccc2)c(C(=O)OCC)cc1C#N | i | i | 56.9 | i | i | i
O=C(c1ccc(-n2cccc2)cc1)N1CCN(Cc2ccccc2)CC1 | i | i | i | i | i | i
COCCCn1c(SCc2nc3ccccc3c(=O)[nH]2)nc2ccccc2c1=O | i | i | 67 | i | i | i
COc1ccc(N=C2SC(C(=O)Nc3ccc4c(c3)OCO4)CC(=O)N2C)cc1 (stereo unspecified) | i | i | 73 | i | i | i
Cn1ccnc1C(O)c1cc(C(C)(C)C)c(O)c(C(C)(C)C)c1 (stereo unspecified) | i | i | 76 | i | i | i
Cc1cccc(C(=O)N2CCN(C(=O)c3cccc(C)c3)C(C)C2)c1 (stereo unspecified) | i | 89 | 78 | i | i | i
CC(C)COc1ccccc1C(=O)NC(CO)C(=O)O (stereo unspecified) | i | i | i | i | i | i
COc1ccc(OC)c(NC(=O)Cn2cccc2)c1 | i | i | i | i | i | i
CCc1ccc(NC2=NCC(=O)N2Cc2ccc3c(c2)OCO3)cc1 | nt | i | 58 | nt | i | i
O=C(COc1ccc(Cl)cc1Cl)NC(=O)N1CCOCC1 | i | 52.0 | i | i | i | i
CC1=CCC2C(=O)N(C(C)c3ccccc3)C(=O)C2C1 (stereo unspecified) | i | 94 | i | i | i | i
Nn1c(SCC(=O)Nc2ccc3c(c2)OCO3)nnc1-c1cccc(Cl)c1 | i | i | i | i | i | i
O=C(CCN1C(=O)C2CC=C(Cl)CC2C1=O)Nc1ccccc1O (stereo unspecified) | nt | 59.1 | i | nt | i | i
SMILES | sEH act | CYP2C19 inhib | CYP2C9 inhib | sEH inh | CYP2C9 act | CYP2C19 activ
Cc1ccc(NC(=O)C2(c3ccccc3)CCCC2)nc1 | i | nt | nt | i | nt | nt
O=C(Cc1ccc(Cl)cc1)Nc1ccccc1N1CCOCC1 | i | 84.1 | i | i | i | i
CC(C)C(c1nnnn1Cc1ccccc1)N1CCc2ccccc2C1 (stereo unspecified) | nt | i | 53.1 | nt | i | i
Cc1ccc(N2CC(C(=O)Nc3cc(C)on3)CC2=O)cc1 (stereo unspecified) | i | i | i | i | i | i
COCCn1c(SCC(=O)c2ccc3c(c2)OCCO3)nnc1-c1ccco1 | i | 65 | i | i | i | i
O=C(NCc1cccs1)c1ccc(Cl)s1 | i | 54.4 | i | i | i | i
CCN(CCO)C(=O)C12CCC(C)(C(=O)C1)C2(C)C (stereo unspecified) | i | i | i | i | i | i
Cn1c(SCC(=O)Nc2sc3c(c2C#N)CCC3)nnc1C1COc2ccccc2O1 (stereo unspecified) | i | i | 67.0 | i | i | i
CCOc1ccccc1NC(=O)CN(C)S(=O)(=O)c1cccc2nsnc12 | i | nt | nt | i | nt | nt
Cc1csc(NC(=O)C(NS(=O)(=O)c2ccc(Br)s2)c2ccccc2)n1 (stereo unspecified) | i | i | i | i | i | i
O=C(c1cccnc1NCc1ccc(F)cc1)N1CCOCC1 | nt | i | i | nt | i | i
Cn1c(SCCS(=O)(=O)c2ccc(Cl)cc2)nnc1-c1ccccc1 | i | i | i | i | i | i
COc1ccc(CC(=O)NC2CCN(CC(=O)Nc3ccc4c(c3)OCCO4)CC2)cc1OC | i | i | i | i | i | i
COC(=O)CCSCC(=O)Nc1nnc(C)s1 | nt | i | i | nt | i | i
COc1cc(/C=N/NC(=O)CCn2c3ccccc3c3ccccc32)ccc1O | i | 60.4 | 65.2 | i | i | i
Clc1ccccc1CSc1ncccn1 | i | 53.4 | i | i | i | i
O=C(CCN1C(=O)c2ccccc2C1=O)N1CCCCCC1 | i | i | i | i | i | i
Cc1ccc2nc(-c3ccccc3Cl)cc(C(=O)Nc3cc(C)on3)c2c1 | i | 82.3 | 98.9 | i | i | i
CC1(c2ccc3noc(-c4ccc(Cl)cc4)c3c2)OCCO1 | i | i | i | i | i | i
CCCCC(=O)c1c(O)c2ccccc2oc1=O | nt | i | i | nt | i | i
Cc1ccnc(NC(=S)NC(=O)/C=C/c2ccco2)c1 | i | i | 53.2 | i | i | i
Cc1ccc(C2CC(=O)Nc3cc4c(cc32)OCO4)o1 (stereo unspecified) | i | 84 | i | i | i | i
O=C(c1cc(-c2cccnc2)nc2ccc(Br)cc12)N1CCN(c2ncccn2)CC1 | nt | i | 58 | nt | i | i
O=C(O)c1ccc(-n2c(-c3ccc(Br)cc3)n[nH]c2=S)cc1 | i | i | i | i | i | i
CC(C)COc1ccc(-c2nnc(-c3ccncc3)o2)cc1 | i | 78 | i | i | i | i
SMILES | sEH act | CYP2C19 inhib | CYP2C9 inhib | sEH inh | CYP2C9 act | CYP2C19 activ
O=C(N/N=C/c1ccc(OC(=O)c2ccccc2)cc1)c1ccc(CN2CCOCC2)cc1 | i | i | 59 | i | i | i
CCOC(=O)c1ccccc1NC1c2ccccc2C(=O)N1C1CCN(C(=O)OCC)CC1 (stereo unspecified) | i | i | i | i | i | i
CC(=O)c1c(COC(=O)c2cccnc2)nc2ccccc2[n+]1[O-] | i | i | i | i | i | i
CCCn1c(C)cc(C(=O)COC(=O)c2cc(S(=O)(=O)NCC(C)C)c(Cl)cc2Cl)c1C | i | 66.2 | i | i | i | i
Cc1c(NCc2cc(Cl)cc(Cl)c2O)c(=O)n(-c2ccccc2)n1C | i | 73.2 | 85.4 | i | i | i
COC(=O)c1onc(-c2ccccc2)c1C(=O)OC | i | 71.9 | i | i | i | i
CC(O)(CS(=O)(=O)Cc1cccc(C(F)(F)F)c1)C(=O)Nc1cccc(C(F)(F)F)c1 (stereo unspecified) | i | i | i | i | i | i
COc1ccc(NS(=O)(=O)c2cc(C)ccc2C)cc1 | i | 82.4 | 72.2 | i | i | i
